Tests used:
Experiment in all cases: PBM binding z-score (relative to random genomic background probes); higher = stronger binding; sequences stand for … in GC…GCGATTGACAGCGTAGAATGAAGG
[1] = test system: FXR:RXRa (NR concentration 270 nM, RXRa partner concentration 90 nM)
Summary of the method: (§1)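 Each nuclear receptor dimer, without ligand, was incubated for 1 h on custom Agilent 4×180K protein-binding microarrays. Binding was detected with antibodies against each partner (one per run), and scanned fluorescence was regression-normalized. The binding z-scores are referenced to random human genomic background probes.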

[2] = test system: LXRa:RXRa (NR concentration 270 nM, RXRa partner concentration 90 nM)
Summary of the method: as §1

[3] = test system: LXRa homodimer (NR concentration 270 nM)
Summary of the method: as §1

[4] = test system: LXRb:RXRa (NR concentration 270 nM, RXRa partner concentration 90 nM)
Summary of the method: as §1

[5] = test system: LXRb homodimer (NR concentration 270 nM)
Summary of the method: as §1

[6] = test system: PPARa:RXRa (NR concentration 270 nM, RXRa partner concentration 90 nM)
Summary of the method: as §1

[7] = test system: PPARg:RXRa (NR concentration 180 nM, RXRa partner concentration 90 nM)
Summary of the method: as §1

[8] = test system: PPARg:RXRa 270nM:90nM, anti-RXR (NR concentration 270 nM, RXRa partner concentration 90 nM)
Summary of the method: as §1

[9] = test system: PPARg:RXRa 30nM:10nM, anti-RXR (NR concentration 30 nM, RXRa partner concentration 10 nM)
Summary of the method: as §1

[10] = test system: PPARg:RXRa 90nM:30nM, anti-RXR (NR concentration 90 nM, RXRa partner concentration 30 nM)
Summary of the method: as §1

Row | Sequence | PBM binding z-score [1] | PBM binding z-score [2] | PBM binding z-score [3] | PBM binding z-score [4] | PBM binding z-score [5] | PBM binding z-score [6] | PBM binding z-score [7] | PBM binding z-score [8] | PBM binding z-score [9] | PBM binding z-score [10]
1 | ATATGTAGATTAGGGTCATTCAGAAAGTAGGGAA | 4.07 | 3.39 | 0.828 | 4.21 | 1.27 | 4.91 | 3.51 | 3.48 | 1.4 | 2.69
2 | ACTAACAGGCCAAGGGTCACTCAAGATTAGTCCG | 2.89 | 3.27 | 0.663 | 3.06 | 0.292 | 4.35 | 6.9 | 6.64 | 4.86 | 6.91
3 | CTCGAAAGGTCGTGCTTAGGTGAGTATACCAAAC | 4.83 | 3.99 | 0.372 | 3.46 | 0.121 | 4.98 | 2.86 | 4.3 | 1.12 | 2.98
4 | CCTACGGGGCCAAGGTCATTGATCAGTCAAAGCA | 3.57 | 3.06 | 0.732 | 2.94 | -0.542 | 3.79 | 2.83 | 3.73 | 1.3 | 2.88
5 | CTCGAAAGGTCGGTTGAGGTCAGTATACGGATAA | 5.06 | 5.23 | 1.74 | 3.81 | 0.351 | 3.83 | 1.26 | 2.17 | 0.448 | 1.75
6 | CAAACTAGGTCACAGAGGGCAAAGTCCGTGCGTA | 5.08 | 4.6 | 2.26 | 3.61 | 0.517 | 5.45 | 8.81 | 7.31 | 5.42 | 7.28
7 | CATACAGGGACAGCTAGGCCAGAGTAGGGACGGC | -0.116 | -0.651 | -0.464 | -0.85 | -0.351 | -0.533 | 0.544 | -0.673 | -0.277 | -0.633
8 | CCTAGTTGGTCAAGCTCACACACGCTATAGGTAC | 0.0686 | 0.299 | 0.418 | 0.309 | 0.719 | 0.0262 | 0.838 | 0.282 | 0.0303 | 0.00108
9 | CGAACTAGGTCAACAGGACAGTGAAGAGGTTGGA | 3.71 | 2.37 | 0.16 | 1.55 | -0.34 | 4.7 | 7.52 | 6.53 | 4.22 | 6.18
10 | TAGCCTAGGTCATTGGGCCAGTATAGTACGCATC | 4.22 | 3.49 | 0.558 | 2.36 | 0.375 | 3.82 | 3.56 | 3.65 | 0.801 | 2.75
11 | GCTAGTGGGTCAGTAAAAGGTCACACACCGGTCG | 4.47 | 4.77 | 4.65 | 4.61 | 0.38 | 5.24 | 6.44 | 5.98 | 3.57 | 5.34
12 | ATATGTTGGTTAGGGTCATTCAGAAAGTAGGGAA | 4.81 | 4 | 1.67 | 4.72 | 2.36 | 4.86 | 3.15 | 3.69 | 1.7 | 2.88
13 | CGAACTAGGTCACCAGGGCAGTGAAGAGGTTGGA | 3.67 | 2.48 | 0.0109 | 1.52 | -0.639 | 5.2 | 8.69 | 6.86 | 4.52 | 6.42
14 | CCTACTGGGGCACGAAAGGTCATTGATTCAGTGA | 4.09 | 5.15 | 4.81 | 4.57 | 0.0561 | 4.99 | 6.01 | 5.54 | 2.79 | 4.75
15 | ATCGAAACGTCGACGAGGTGAGTATACACCGTTT | -0.264 | -0.5 | -0.605 | -0.525 | -0.00441 | -0.269 | 0.855 | -0.111 | -0.111 | -0.157
16 | ATATGTAGGGTAGGGTCATTCAGAAAGTAGGGAA | 4.09 | 4.09 | 2.32 | 5.19 | 4.59 | 5.28 | 7.32 | 5.53 | 3.19 | 4.91
17 | CCGACGGGGGCAAGGTTACCATAACGCACAGCCA | 3.14 | 3.01 | 0.301 | 4.21 | 3.34 | 3.96 | 2.74 | 3.36 | 1.37 | 2.84
18 | ACTAGGTGGTCAGCTGAGGTCACACACAATTCGG | 3.12 | 3.37 | 2.31 | 3.52 | -0.173 | 3.87 | 2.43 | 2.63 | 0.956 | 2.14
19 | CGAACTAGGTCACCAGTACAGTGAAGAGGTTGGA | 3.77 | 2.35 | 0.174 | 1.82 | 0.0155 | 4.77 | 8.77 | 7.17 | 5.27 | 6.88

Source: the supplement of paper PMC6555819
